Results: PubChem BioAssay (NCATS)
Several values for one entry are separate records, joined by “and”; a condition that tells them apart may be missing. Equal entries are not always repeated. Records with an inconclusive call do not appear. Unmarked numbers belong to inactive results. Activity calls are given as the source filed them. Calls come from the whole dose curve; as a rule, active = well fitted curve in the direction sought with a large enough effect; inconclusive = small, poorly fitted or top-dose-only effect, or another doubt; inactive = no such curve, though single readings can be large; an effect the other way counts as inactive or inconclusive.

Experiments:
[1] = Viability qHTS for spleen associated tyrosine kinase inhibitor (SYKi) drug resistant MV4-11 cells (AID 1963824); settings: SYKi-resistant MV4-11 viability, CellTiter-Glo, 72 h; series mostly up to 45 µM; note: nearly all actives have a fitted effect of over 35% in size; note: potency is the fitted concentration of half-maximal effect
How it was run: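 SYK inhibitor-resistant MV4-11 AML cells, 500 per well, added to predispensed compounds and incubated 72 hr at 37 C, 5% CO2. Viability measured by CellTiter-Glo luminescence after 10 min at room temperature.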

[2] = Quantitative highthroughput screen to assess conditional lethalithy of NOMO1 cells grown in RPMI1640 with untreated serum (RPMI+s) (AID 1963876); settings: NOMO1 AML cells in RPMI+serum, CellTiter-Glo viability, 48 h; series mostly up to 45.8 µM; note: nearly all actives have a fitted effect of over 35% in size; note: potency is the fitted concentration of half-maximal effect;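 for Viability: 100% = DMSO wells and 0% = empty wells without cells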
How it was run: (§1)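 Each medium arm—HPLM with 10% dialyzed FBS, or RPMI1640 with 5 mM glucose and 10% untreated or dialyzed FBS—was screened against an 11-point, 3-fold compound titration for 48 h at 37 °C, with CellTiter-Glo luminescence as endpoint.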

[3] = Quantitative highthroughput screen to assess conditional lethalithy of P12 Ichikawa cells grown in Human Plasma-Like Medium with dialyzed fetal bovine serum (HPLM+ds) (AID 1963879); settings: ATP luminescence, 48 h; Potency: viability; series mostly up to 45.8 µM; note: nearly all actives have a fitted effect of over 35% in size; note: potency is the fitted concentration of half-maximal effect
How it was run: as §1

[4] = Cellular viability qHTS for adrenocortical cancer (ACC) cell line SW-13 (AID 1963989); settings: SW-13 ACC cells viability, CellTiter-Glo, 48 h; activity (max response): hits give low values; note: nearly all actives have a fitted effect of over 65% in size; note: potency is the fitted concentration of half-maximal effect;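 for activity (max response): cells grown in serum-free medium with ITS supplement; % is set by controls: 0 for no effect and ±100 for the full control effect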
How it was run: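 Viability was read as CellTiter-Glo luminescence after 48 h compound treatment (up to 46 uM final) of SW-13 cells grown serum-free; titration curves were fit with a four-parameter logistic model to give IC50 and efficacy.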

[5] = Quantitative highthroughput screen to assess conditional lethalithy of P12 Ichikawa cells grown in RPMI1640 with dialyzed fetal bovine serum (RPMI+ds) (AID 1963880); settings: ATP luminescence, 48 h; Potency: P12-Ichikawa viability; series mostly up to 45.8 µM; note: nearly all actives have a fitted effect of over 35% in size; note: potency is the fitted concentration of half-maximal effect;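 for Viability: 100% = DMSO wells and 0% = empty wells on each plate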
How it was run: as §1

[6] = Quantitative highthroughput screen to assess conditional lethalithy of P12 Ichikawa cells grown in RPMI1640 with untreated serum (RPMI+s) (AID 1963881); settings: ATP luminescence, 48 h; Potency: viability; series mostly up to 45.8 µM; note: nearly all actives have a fitted effect of over 35% in size; note: potency is the fitted concentration of half-maximal effect;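 for Viability: 100% = DMSO wells and 0% = empty wells without cells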
How it was run: as §1

[7] = Cellular viability qHTS for adrenocortical cancer (ACC) cell line NCI-H295R (AID 1963990); settings: CellTiter-Glo ATP luminescence, 48 h; series mostly up to 46.1 µM; note: nearly all actives have a fitted effect of over 60% in size; note: potency is the fitted concentration of half-maximal effect
How it was run: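 CellTiter-Glo ATP luminescence, read 48 h after compound addition, measured viability of NCI-H295R adrenocortical cells grown serum-free with ITS. Final concentrations spanned up to 46 uM. Data normalized to DMSO and doxorubicin, fitted for IC50 and maximal response.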

[8] = Quantitative highthroughput screen to assess conditional lethalithy of NOMO1 cells grown in RPMI1640 with dialyzed fetal bovine serum (RPMI+ds) (AID 1963877); settings: NOMO1 in RPMI+dialyzed FBS viability, ATP luminescence, 48 h; series mostly up to 45.8 µM; note: nearly all actives have a fitted effect of over 30% in size; note: potency is the fitted concentration of half-maximal effect;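 for Viability: 100% = DMSO control wells and 0% = empty wells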
How it was run: as §1

[9] = Quantitative highthroughput screen to assess conditional lethalithy of NOMO1 cells grown in Human Plasma-Like Medium with dialyzed fetal bovine serum (HPLM+ds) (AID 1963878); settings: NOMO1 AML cells in HPLM+ds, CellTiter-Glo viability, 48 h; series mostly up to 45.8 µM
How it was run: as §1

[10] = Quantitative highthroughput screen to assess conditional lethalithy of SEM cells grown in Human Plasma-Like Medium with dialyzed fetal bovine serum (HPLM+ds) (AID 1963882); settings: SEM B-ALL cells in HPLM+ds, CellTiter-Glo viability, 48 h; series mostly up to 45.8 µM; note: nearly all actives have a fitted effect of over 35% in size; note: potency is the fitted concentration of half-maximal effect
How it was run: as §1

[11] = Quantitative highthroughput screen to assess conditional lethalithy of SEM cells grown in RPMI1640 with unreated serum (RPMI+s) (AID 1963883); settings: SEM B-ALL cells, CellTiter-Glo viability, 48 h; series mostly up to 45.8 µM; note: nearly all actives have a fitted effect of over 35% in size; note: potency is the fitted concentration of half-maximal effect;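 for Viability: 100% = DMSO wells and 0% = empty wells without cells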
How it was run: as §1

[12] = Quantitative highthroughput screen to assess conditional lethalithy of SEM cells grown in RPMI1640 with dialyzed fetal bovine serum (RPMI+ds) (AID 1963884); settings: SEM B-ALL cells, RPMI+dialyzed FBS, CellTiter-Glo viability, 48 h; series mostly up to 45.8 µM
How it was run: as §1

Row | SMILES | Potency [1] | Potency [2] | Potency [3] | activity (max response) [4] [%] | Potency [5] | Potency [6] | Potency [4] | Potency [7] | Potency [8] | Potency [9] | Potency [10] | Potency [11] | Potency [12]
1 | Cc1ccc(-n2[nH]c(C)c(N=Nc3cccc(-c4cccc(C(=O)O)c4)c3O)c2=O)cc1C | 13.3 µM (active) | inactive | 16.6 µM (active) | 7.78 | – | – | – | – | – | – | – | – | –
2 | CNC(=O)CN1CCC(Oc2cc3c(Nc4cccc(Cl)c4F)ncnc3cc2OC)CC1 | 11.6 µM (active) | 0.372 µM (active) | 2.64 µM (active) | – | 3.32 µM (active) | 2.09 µM (active) | 0.562 µM (active) | inactive | – | – | – | – | –
3 | CC(C)C(=O)Oc1ccc(CO)cc1[C@H](CCN(C(C)C)C(C)C)c1ccccc1 | inactive | – | inactive | – | – | inactive | – | – | inactive | inactive | – | – | –
4 | COc1cc(OC2CCN(C)CC2)ccc1Nc1ncc2c(n1)n(C1CCCC1)c(=O)n2C | 2.95 µM (active) | – | – | – | 20.9 µM (active) | 23.5 µM (active) | 25.1 µM (active) | 15.8 µM (active) | 18.7 µM (active) | – | 10.5 µM (active) | 11.8 µM (active) | 14.8 µM (active)
5 | Cc1c(NC(=O)c2ccc(C(C)(C)C)cc2)cccc1-c1cn(C)c(=O)c(Nc2ccc(C(=O)N3CCOCC3)cc2)n1 | 11.4 µM (active) and 16.6 µM (active) | – | inactive | -3.65 | inactive | inactive | – | inactive | inactive | inactive | inactive | inactive | –
6 | O=C(CCc1ccc(O)cc1)c1c(O)cc(O)cc1O | inactive | – | inactive | -4.39 | inactive | inactive | – | inactive | inactive | – | inactive | inactive | –
7 | COc1cc2nccc(Oc3ccc(NC(=O)C4(C(=O)Nc5ccc(F)cc5)CC4)cc3)c2cc1OC | 0.0093 µM (active) | inactive | – | – | – | 20.9 µM (active) | 12.6 µM (active) | 10 µM (active) | – | – | – | – | –
